Measurements reported in PubChem BioAssay AID1159580 (chemical genetic matrix, 2015).
The whole screen tested about 5,500 compounds, of which about 2,000 (36%) were called active. Another 18% or so got no clear call; they are omitted. No stated cut-off is given here; in the data, active means normalized growth mostly below about 0.91 (no sharp cut-off); inconclusive means no clear call, values can overlap the other calls; inactive means mostly above about 0.92. The list shows a part of the results.

Assay: chemical genetic growth profiling, strain panel (AID 1159580);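 further: tested at 20 µM; growth read once vehicle control cultures reached saturation at 30 °C; 1 = growth at the plate median or of vehicle wells; lower values mean less growth of the strain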
Settings: growth OD
[1] = S. cerevisiae deletion strains, locus YAL040C, strain CLN3, active compounds read low
[2] = S. cerevisiae deletion strains, locus YCL061C, strain MRC1 (second series), active compounds read low
[3] = S. cerevisiae deletion strains, locus YDR150W, strain NUM1, active compounds read low
[4] = S. cerevisiae deletion strains, locus YDR363W, strain ESC2, active compounds read low
[5] = S. cerevisiae deletion strains, locus YER002W, strain NOP16, active compounds read low
[6] = S. cerevisiae deletion strains, locus YGR078C, strain PAC10, active compounds read low
[7] = S. cerevisiae deletion strains, locus YGR229C, strain SMI1, active compounds read low
[8] = S. cerevisiae deletion strains, locus YMR263W, strain SAP30, active compounds read low
[9] = S. cerevisiae deletion strains, locus YNL128W, strain TEP1, active compounds read low
[10] = S. cerevisiae deletion strains, locus YNL153C, strain GIM3, active compounds read low
[11] = S. cerevisiae deletion strains, locus YNL175C, strain NOP13, active compounds read low
[12] = S. cerevisiae deletion strains, locus YNL197C, strain WHI3, active compounds read low
[13] = S. cerevisiae deletion strains, locus YNL224C, strain SQS1, active compounds read low
[14] = S. cerevisiae deletion strains, locus YOR083W, strain WHI5 (second series), active compounds read low
[15] = S. cerevisiae deletion strains, locus YPL055C, strain LGE1, active compounds read low
[16] = S. cerevisiae deletion strains, locus YDL101C, strain DUN1, active compounds read low
[17] = S. cerevisiae deletion strains, locus YHR030C, strain SLT2, active compounds read low
[18] = S. cerevisiae deletion strains, locus YAL013W, strain DEP1, active compounds read low
[19] = S. cerevisiae deletion strains, locus YJR075W, strain HOC1, active compounds read low
[20] = S. cerevisiae deletion strains, locus YPL241C, strain CIN2, active compounds read low
[21] = S. cerevisiae deletion strains, locus YBR229C, strain ROT2, active compounds read low
[22] = S. cerevisiae deletion strains, locus YEL061C, strain CIN8, active compounds read low
[23] = S. cerevisiae deletion strains, locus YHR087W, strain rtc3, active compounds read low
[24] = S. cerevisiae deletion strains, locus YJR043C, strain POL32, active compounds read low
[25] = S. cerevisiae deletion strains, locus YLR039C, strain RIC1, active compounds read low
[26] = S. cerevisiae deletion strains, locus YLR058C, strain SHM2 (second series), active compounds read low
[27] = S. cerevisiae deletion strains, locus YLR085C, strain ARP6, active compounds read low
[28] = S. cerevisiae deletion strains, locus YLR262C, strain YPT6, active compounds read low
[29] = S. cerevisiae deletion strains, locus YML094W, strain GIM5, active compounds read low
[30] = S. cerevisiae deletion strains, locus YMR219W, strain ESC1, active compounds read low
[31] = S. cerevisiae deletion strains, locus YNL298W, strain CLA4 (second series), active compounds read low
[32] = S. cerevisiae deletion strains, locus YNL322C, strain KRE1, active compounds read low
[33] = S. cerevisiae deletion strains, locus YNR030W, strain Alg12, active compounds read low
[34] = S. cerevisiae deletion strains, locus YPR135W, strain CTF4, active compounds read low
[35] = S. cerevisiae strains, strain wild type, active compounds read low

Measured: normalized growth

Cc1ccc(OCC(O)C(C)NC(C)C)c2c1CCC2 (stereo not drawn)
inactive: [1] 0.989 | [2] 0.993 | [3] 1.01 | [4] 0.961 | [5] 0.977 | [6] 0.982 | [7] 1.01 | [8] 1 | [9] 0.985 | [10] 1 | [11] 0.982 | [12] 0.972 | [13] 1 | [14] 1 | [15] 1

O=C(NC(=S)NNc1ncc(C(F)(F)F)cc1Cl)c1cccs1
active: S. cerevisiae deletion strains, locus YAR019C, strain CDC15, active compounds read low 0.665 | S. cerevisiae deletion strains, locus YBL105C, strain PKC1, active compounds read low 0.764 | S. cerevisiae deletion strains, locus YBR135W, strain CKS1, active compounds read low 0.604 | S. cerevisiae deletion strains, locus YBR136W, strain MEC1, active compounds read low 0.537 | S. cerevisiae deletion strains, locus YBR160W, strain CDC28, active compounds read low 0.692 | S. cerevisiae deletion strains, locus YDL017W, strain CDC7, active compounds read low 0.727 | S. cerevisiae deletion strains, locus YDL028C, strain MPS1, active compounds read low 0.537 | [16] 0.576 | S. cerevisiae deletion strains, locus YDL108W, strain KIN28, active compounds read low 0.726 | S. cerevisiae deletion strains, locus YDL132W, strain cdc53, active compounds read low 0.588 | S. cerevisiae deletion strains, locus YDL214C, strain PRR2, active compounds read low 0.218 | S. cerevisiae deletion strains, locus YDR052C, strain DBF4, active compounds read low 0.581 | S. cerevisiae deletion strains, locus YDR054C, strain cdc34, active compounds read low 0.492 | S. cerevisiae deletion strains, locus YDR226W, strain ADK1, active compounds read low 0.527 | S. cerevisiae deletion strains, locus YDR477W, strain SNF1, active compounds read low 0.31 | S. cerevisiae deletion strains, locus YER123W, strain YCK3, active compounds read low 0.17 | S. cerevisiae deletion strains, locus YER133W, strain GLC7, active compounds read low 0.37 | S. cerevisiae deletion strains, locus YFL009W, strain cdc4, active compounds read low 0.51 | S. cerevisiae deletion strains, locus YFL029C, strain CAK1, active compounds read low 0.59 | S. cerevisiae deletion strains, locus YFR003C, strain YPI1, active compounds read low 0.738 | S. cerevisiae deletion strains, locus YFR019W, strain FAB1, active compounds read low 0.384 | S. cerevisiae deletion strains, locus YFR028C, strain CDC14, active compounds read low 0.482 | S. cerevisiae deletion strains, locus YGR040W, strain KSS1, active compounds read low 0.28 | S. cerevisiae deletion strains, locus YGR052W, strain FMP48, active compounds read low 0.171 | S. cerevisiae deletion strains, locus YGR092W, strain DBF2, active compounds read low 0.163 | [17] 0.287 | S. cerevisiae deletion strains, locus YHR079C, strain IRE1, active compounds read low 0.294 | S. cerevisiae deletion strains, locus YHR082C, strain KSP1, active compounds read low 0.296 | S. cerevisiae deletion strains, locus YHR205W, strain SCH9, active compounds read low 0.244 | S. cerevisiae deletion strains, locus YIL147C, strain SLN1, active compounds read low 0.609 | S. cerevisiae deletion strains, locus YJL095W, strain BCK1, active compounds read low 0.244 | S. cerevisiae deletion strains, locus YJL128C, strain PBS2, active compounds read low 0.328 | S. cerevisiae deletion strains, locus YJL157C, strain FAR1, active compounds read low 0.198 | S. cerevisiae deletion strains, locus YJR016C, strain ILV3, active compounds read low 0.624 | S. cerevisiae deletion strains, locus YJR066W, strain TOR1 (second series), active compounds read low 0.15 | S. cerevisiae deletion strains, locus YJR066W, strain TOR1, active compounds read low 0.237 | S. cerevisiae deletion strains, locus YKL048C, strain ELM1, active compounds read low 0.256 | S. cerevisiae deletion strains, locus YKL067W, strain YNK1, active compounds read low 0.17 | S. cerevisiae deletion strains, locus YKL101W, strain HSL1, active compounds read low 0.242 | S. cerevisiae deletion strains, locus YKL193C, strain SDS22, active compounds read low 0.629 | S. cerevisiae deletion strains, locus YKL203C, strain TOR2, active compounds read low 0.234 | S. cerevisiae deletion strains, locus YLR113W, strain HOG1, active compounds read low 0.252 | S. cerevisiae deletion strains, locus YLR133W, strain CKI1, active compounds read low 0.251 | S. cerevisiae deletion strains, locus YLR403W, strain SFP1, active compounds read low 0.123 | S. cerevisiae deletion strains, locus YML070W, strain DAK1, active compounds read low 0.247 | S. cerevisiae deletion strains, locus YMR001C, strain CDC5, active compounds read low 0.549 | S. cerevisiae deletion strains, locus YMR205C, strain PFK2 (second series), active compounds read low 0.23 | S. cerevisiae deletion strains, locus YMR277W, strain FCP1, active compounds read low 0.413 | S. cerevisiae deletion strains, locus YNL006W, strain LST8, active compounds read low 0.714 | S. cerevisiae deletion strains, locus YNL020C, strain ARK1, active compounds read low 0.211 | S. cerevisiae deletion strains, locus YNL161W, strain CBK1, active compounds read low 0.533 | S. cerevisiae deletion strains, locus YNL183C, strain NPR1, active compounds read low 0.195 | S. cerevisiae deletion strains, locus YNL207W, strain RIO2, active compounds read low 0.6 | S. cerevisiae deletion strains, locus YNL222W, strain SSU72, active compounds read low 0.559 | S. cerevisiae deletion strains, locus YNL307C, strain MCK1 (second series), active compounds read low 0.146 | S. cerevisiae deletion strains, locus YOL078W, strain AVO1, active compounds read low 0.585 | S. cerevisiae deletion strains, locus YOL136C, strain PFK27, active compounds read low 0.276 | S. cerevisiae deletion strains, locus YOR061W, strain CKA2, active compounds read low 0.242 | S. cerevisiae deletion strains, locus YOR119C, strain RIO1, active compounds read low 0.237 | S. cerevisiae deletion strains, locus YOR231W, strain MKK1, active compounds read low 0.256 | S. cerevisiae deletion strains, locus YOR329C, strain SCD5, active compounds read low 0.727 | S. cerevisiae deletion strains, locus YPL031C, strain PHO85, active compounds read low 0.441 | S. cerevisiae deletion strains, locus YPL153C, strain RAD53, active compounds read low 0.283 | S. cerevisiae deletion strains, locus YPL204W, strain HRR25, active compounds read low 0.315 | S. cerevisiae deletion strains, locus YPL209C, strain IPL1, active compounds read low 0.736 | S. cerevisiae deletion strains, locus YPL256C, strain CLN2, active compounds read low 0.367 | S. cerevisiae deletion strains, locus YPR025C, strain CCL1, active compounds read low 0.745 | S. cerevisiae deletion strains, locus YPR106W, strain ISR1, active compounds read low 0.472 | S. cerevisiae deletion strains, locus YPR111W, strain DBF20, active compounds read low 0.453 | S. cerevisiae deletion strains, strain NNK1, active compounds read low 0.492 | S. cerevisiae deletion strains, strain TSCII, active compounds read low 0.524

NCCS(=O)O
inactive: [18] 1.01 | [1] 0.998 | [2] 1.01 | [3] 1 | [4] 1.02 | [5] 1 | [7] 1 | [19] 1.01 | [8] 1.01 | S. cerevisiae deletion strains, locus YMR307W, strain GAS1, active compounds read low 1.01 | [11] 1 | [12] 1 | [13] 0.991 | [14] 1.03 | [20] 1

Cc1onc(-c2ccccc2)c1C(=O)On1c(-c2ccccc2)nc2ccccc2c1=O
inactive: [18] 0.963 | [21] 0.988 | [16] 0.944 | [3] 0.902 | [22] 0.933 | [6] 0.953 | [23] 1.05 | [24] 0.987 | [19] 0.92 | [26] 0.979 | [29] 0.934 | [30] 0.953 | [8] 0.932 | [9] 0.961 | [10] 1 | [15] 0.973
active: S. cerevisiae deletion strains, locus YDL134C, strain PPH21, active compounds read low 0.922 | [17] 0.196 | [25] 0.236 | [27] 0.537 | [28] 0.21 | [31] 0.816 | [32] 0.928 | [33] 0.852 | S. cerevisiae deletion strains, locus YOL006C, strain TOP1, active compounds read low 0.63 | [20] 0.82 | [34] 0.368 | [35] 0.888

CC(=O)c1ccccc1OC(=O)c1c(-c2c(Cl)cccc2Cl)noc1C
inactive: [18] 0.996 | [21] 0.994 | S. cerevisiae deletion strains, locus YCL061C, strain MRC1, active compounds read low 0.996 | [16] 1.02 | [3] 0.882 | [22] 1.01 | [6] 1.01 | [7] 0.998 | [17] 0.834 | [23] 0.988 | [24] 0.984 | [19] 1.01 | S. cerevisiae deletion strains, locus YKL190W, strain CNB1, active compounds read low 0.995 | [25] 0.923 | [26] 1 | [27] 0.985 | [28] 0.935 | [29] 1.04 | [30] 1 | [8] 0.991 | [9] 1 | [10] 1 | [31] 1.02 | [32] 1.01 | [33] 1 | [15] 1.02 | [20] 0.996 | [34] 1.12 | [35] 1.01
